From PubChem BioAssay come the findings set out here.

For some assays here: Entries with a potency or affinity are not part of this list. Inconclusive results are not listed. Calls of active or inactive are those of the source.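 How the source made its calls, unless noted: active means a dose-response fit showing signal loss, with half-maximal concentration no higher than twice the top tested dose; inconclusive means flat fit between 30% and 70% signal loss, or poor fit; inactive means the rest.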

Assay [1] in a line: binders of probe aFSTL3 on microarray, primary screen, stem cell growth factor project, biochemical, small-molecule microarray, fluorescence 635/667 (AID 1064).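 Further: measures binding of the biotinylated anti-FSTL3 antibody to printed compounds.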 The settings on record: higher = more signal.
Assay [2] is described as follows: binders from COS7 lysate, DM2A8 probe, primary screen, torsin A project, cell lysate, small-molecule microarray, fluorescence 635/667 (AID 1065). The settings on record: higher = more signal, COS7 lysate expressing mutant human TOR1A.
The nature of assay [3]: binders of probe aFGF2 on microarray, primary screen, stem cell growth factor project, biochemical, small-molecule microarray, fluorescence 635/667 (AID 1067).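 Further: measures binding of biotinylated aFGF2 protein to printed compounds on slides; z-score merges feature fluorescence and signal-to-noise across triplicate slides.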 The settings on record: higher = more signal.
The nature of assay [4]: binders of probe aFGF10 on microarray, primary screen, stem cell growth factor project, biochemical, small-molecule microarray, fluorescence 635/667 (AID 1071).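 Further: score merges 667 nm spot intensity and signal to noise from triplicate slides.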 Particulars: higher = more signal.
Assay [5] deals with Neurogenic locus notch homolog protein 2 (Homo sapiens) (UniProt Q04721). The experiment in a line: Notch2 binders on small-molecule microarrays, primary screen, biochemical, small-molecule microarray, 635 nm fluorescence, stem cell growth factors (AID 1073). Particulars: Notch2 binding, higher = more signal.
The target in assay [6] is Pro-neuregulin-1, membrane-bound isoform (Homo sapiens) (UniProt Q02297). The experiment in a line: NRG1 binders on small-molecule microarrays, primary screen, psychiatric disease protein project, biochemical, small-molecule microarray, fluorescence 635/667 (AID 1075).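 Further: score combines 667 nm spot fluorescence with signal to noise.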 The settings on record: NRG1 binding, 635 nm fluorescence, higher = more signal.
The test system of assay [7] is Neuregulin-1 EGF-like domain. The experiment in a line: binders of neuregulin-1 EGF-like domain, primary screen, biochemical, small-molecule microarray, 635 nm fluorescence (AID 1081).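 Further: binding of the protein to compounds printed on small-molecule microarray slides.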 Particulars: small-molecule microarray binding, higher = more signal.
The nature of assay [8]: FRG1 promoter luciferase signal modulators, primary screen, FRG1 inhibition for FSHD, cell-based, C2C12 myotubes, firefly/Renilla luciferase, luminescence (AID 1084). The settings on record: higher = more signal, called active from +8 up or from −8 down.
Assay [9] can be described thus: binders of probe aFST on microarray, primary screen, stem cell growth factor project, biochemical, small-molecule microarray, fluorescence 635/667 (AID 1086).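 Further: score merges 667 nm fluorescence with signal-to-noise of each printed compound spot.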 The settings on record: higher = more signal.
Assay [10] in a line: binders of probe aHhip on microarray, primary screen, stem cell growth factor project, biochemical, small-molecule microarray, fluorescence 635/667 (AID 1087).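 Further: score merges spot fluorescence at 667nm with spot signal to noise ratio.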 The settings on record: higher = more signal.
Assay [11] deals with PRMT1 (protein arginine N-methyltransferase 1). The experiment in a line: PRMT1 binders on small-molecule microarrays, primary screen, biochemical, small-molecule microarray, 635 nm fluorescence (AID 1088).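 Further: binding of Prmt1 protein to compounds spotted on small-molecule microarray slides.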 Particulars: small-molecule microarray binding, higher = more signal.
A short description of assay [12]: yeast growth modulation, basal conditions, primary screen, YJM789 clinical isolate, OD600, 24 h (AID 1089).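 Further: growth of clinical yeast isolate S. cerevisiae YJM 789 seeded 1000 cells per well.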 The settings on record: S. cerevisiae YJM789 growth, higher = more signal, called active from +8 up or from −8 down.
Assay [13] is described as follows: fission yeast growth modulation, primary screen, strain 972, OD600, 24 h, no modulator (AID 1090).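 Further: basal condition with compound alone and no growth modifier present.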 The settings on record: S. pombe 972 growth, higher = more signal, called active from +8 up or from −8 down.
Assay [14] is described as follows: S. cerevisiae growth modulation with rapamycin, primary screen, strain BY4716, OD600, 96 h (AID 1091). The settings on record: higher = more signal, called active from +8 up or from −8 down.
Assay [15] deals with Torsin-1A-interacting protein 2 (Homo sapiens) (UniProt Q8NFQ8). The experiment in a line: LULL1 binders on small-molecule microarray, primary screen, cell lysate, human LULL1 lysate, 635/667 nm fluorescence (AID 1092).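 Further: score merges per-feature 667 nm fluorescence with signal-to-noise.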 Particulars: hLULL1 lysate binding, 635 nm fluorescence, higher = more signal.
Assay [16] is described as follows: E. coli growth modulation, two-sided OD650, primary screen, E. coli filamentation project, strain DRC41, 24 h (AID 1093).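 Further: MC1000 strain lacking acrAB efflux and sulA so SOS filamentation is blocked.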 The settings on record: OD650, 24 h, higher = more signal, called active from +8 up or from −8 down.
The nature of assay [17]: small-molecule microarray binders of probe aLefty2, primary screen, biochemical, biotinylated probe, 635/667 nm fluorescence (AID 1094).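 Further: score merges spot fluorescence near 667 nm with spot signal-to-noise ratio.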 The settings on record: higher = more signal.
Assay [18] can be described thus: Cryptococcus neoformans growth inhibition, dose response, Alamar Blue, cherry-picks (AID 686998;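 active means falling signal with fitted half-maximal potency no higher than twice the top valid tested dose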). The settings on record: 24 h; series mostly up to 35 µM. For orientation: Resazurin is reduced to fluorescent resorufin, in cell work by metabolically active cells.
A short description of assay [19]: inducers of Cryptococcus neoformans cell lysis, dose response, AK release luminescence, cherry-picks (AID 687000;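 active means fitted dose curve reaches 40% lysis signal rise at or below the highest valid concentration tested for that sample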;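 further: luminescent detection of adenylate kinase leaking from lysed yeast; 0% = median neutral control signal and 100% = double that signal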). Particulars: C. neoformans lysis, adenylate kinase release luminescence, 4 h, 100% = twice the neutral-control signal; series mostly up to 15 µM.
A short description of assay [20]: HepG2 cell cytotoxicity, dose response, cytotoxicity control, cherry-picks, set 2 (AID 687002). Particulars: HepG2 viability, ATP luminescence (CellTiter-Glo), 48 h; series mostly up to 26 µM.

Torsin-1A-interacting protein 2 (Homo sapiens), sequence (Q8NFQ8 whole entry, looked up): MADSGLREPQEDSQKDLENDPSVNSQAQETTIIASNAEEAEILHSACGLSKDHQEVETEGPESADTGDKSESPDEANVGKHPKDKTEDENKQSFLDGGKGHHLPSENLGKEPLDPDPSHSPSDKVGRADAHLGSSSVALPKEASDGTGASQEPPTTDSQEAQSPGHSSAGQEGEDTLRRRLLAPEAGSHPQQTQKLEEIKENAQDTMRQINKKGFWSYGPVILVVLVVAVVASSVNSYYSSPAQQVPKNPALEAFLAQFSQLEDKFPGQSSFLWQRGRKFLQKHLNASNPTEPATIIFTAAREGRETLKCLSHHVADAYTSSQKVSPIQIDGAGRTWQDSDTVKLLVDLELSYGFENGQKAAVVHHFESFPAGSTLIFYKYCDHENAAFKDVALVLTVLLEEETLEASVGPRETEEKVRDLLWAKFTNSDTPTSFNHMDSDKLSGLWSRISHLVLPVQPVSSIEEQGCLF
Pro-neuregulin-1, membrane-bound isoform (Homo sapiens), sequence (Q02297 whole entry, looked up, the tested form may be a part, canonical isoform): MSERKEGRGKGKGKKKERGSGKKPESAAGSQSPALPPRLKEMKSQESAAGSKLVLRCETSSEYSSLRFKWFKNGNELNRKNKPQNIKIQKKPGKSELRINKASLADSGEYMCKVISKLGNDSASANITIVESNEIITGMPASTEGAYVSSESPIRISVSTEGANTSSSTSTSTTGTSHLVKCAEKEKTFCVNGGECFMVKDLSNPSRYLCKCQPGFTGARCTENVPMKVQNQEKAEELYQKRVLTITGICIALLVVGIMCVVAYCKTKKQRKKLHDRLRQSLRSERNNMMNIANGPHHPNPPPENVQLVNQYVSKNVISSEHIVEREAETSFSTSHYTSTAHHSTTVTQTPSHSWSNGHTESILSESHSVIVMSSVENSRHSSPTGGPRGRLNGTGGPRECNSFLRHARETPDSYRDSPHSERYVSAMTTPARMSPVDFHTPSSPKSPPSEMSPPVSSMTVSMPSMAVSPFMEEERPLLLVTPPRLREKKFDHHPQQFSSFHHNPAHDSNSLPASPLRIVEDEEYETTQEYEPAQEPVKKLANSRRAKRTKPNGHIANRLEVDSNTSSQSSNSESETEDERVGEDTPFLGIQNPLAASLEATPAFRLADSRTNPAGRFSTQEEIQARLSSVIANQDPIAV
Neurogenic locus notch homolog protein 2 (Homo sapiens), sequence (Q04721 whole entry, looked up, canonical isoform): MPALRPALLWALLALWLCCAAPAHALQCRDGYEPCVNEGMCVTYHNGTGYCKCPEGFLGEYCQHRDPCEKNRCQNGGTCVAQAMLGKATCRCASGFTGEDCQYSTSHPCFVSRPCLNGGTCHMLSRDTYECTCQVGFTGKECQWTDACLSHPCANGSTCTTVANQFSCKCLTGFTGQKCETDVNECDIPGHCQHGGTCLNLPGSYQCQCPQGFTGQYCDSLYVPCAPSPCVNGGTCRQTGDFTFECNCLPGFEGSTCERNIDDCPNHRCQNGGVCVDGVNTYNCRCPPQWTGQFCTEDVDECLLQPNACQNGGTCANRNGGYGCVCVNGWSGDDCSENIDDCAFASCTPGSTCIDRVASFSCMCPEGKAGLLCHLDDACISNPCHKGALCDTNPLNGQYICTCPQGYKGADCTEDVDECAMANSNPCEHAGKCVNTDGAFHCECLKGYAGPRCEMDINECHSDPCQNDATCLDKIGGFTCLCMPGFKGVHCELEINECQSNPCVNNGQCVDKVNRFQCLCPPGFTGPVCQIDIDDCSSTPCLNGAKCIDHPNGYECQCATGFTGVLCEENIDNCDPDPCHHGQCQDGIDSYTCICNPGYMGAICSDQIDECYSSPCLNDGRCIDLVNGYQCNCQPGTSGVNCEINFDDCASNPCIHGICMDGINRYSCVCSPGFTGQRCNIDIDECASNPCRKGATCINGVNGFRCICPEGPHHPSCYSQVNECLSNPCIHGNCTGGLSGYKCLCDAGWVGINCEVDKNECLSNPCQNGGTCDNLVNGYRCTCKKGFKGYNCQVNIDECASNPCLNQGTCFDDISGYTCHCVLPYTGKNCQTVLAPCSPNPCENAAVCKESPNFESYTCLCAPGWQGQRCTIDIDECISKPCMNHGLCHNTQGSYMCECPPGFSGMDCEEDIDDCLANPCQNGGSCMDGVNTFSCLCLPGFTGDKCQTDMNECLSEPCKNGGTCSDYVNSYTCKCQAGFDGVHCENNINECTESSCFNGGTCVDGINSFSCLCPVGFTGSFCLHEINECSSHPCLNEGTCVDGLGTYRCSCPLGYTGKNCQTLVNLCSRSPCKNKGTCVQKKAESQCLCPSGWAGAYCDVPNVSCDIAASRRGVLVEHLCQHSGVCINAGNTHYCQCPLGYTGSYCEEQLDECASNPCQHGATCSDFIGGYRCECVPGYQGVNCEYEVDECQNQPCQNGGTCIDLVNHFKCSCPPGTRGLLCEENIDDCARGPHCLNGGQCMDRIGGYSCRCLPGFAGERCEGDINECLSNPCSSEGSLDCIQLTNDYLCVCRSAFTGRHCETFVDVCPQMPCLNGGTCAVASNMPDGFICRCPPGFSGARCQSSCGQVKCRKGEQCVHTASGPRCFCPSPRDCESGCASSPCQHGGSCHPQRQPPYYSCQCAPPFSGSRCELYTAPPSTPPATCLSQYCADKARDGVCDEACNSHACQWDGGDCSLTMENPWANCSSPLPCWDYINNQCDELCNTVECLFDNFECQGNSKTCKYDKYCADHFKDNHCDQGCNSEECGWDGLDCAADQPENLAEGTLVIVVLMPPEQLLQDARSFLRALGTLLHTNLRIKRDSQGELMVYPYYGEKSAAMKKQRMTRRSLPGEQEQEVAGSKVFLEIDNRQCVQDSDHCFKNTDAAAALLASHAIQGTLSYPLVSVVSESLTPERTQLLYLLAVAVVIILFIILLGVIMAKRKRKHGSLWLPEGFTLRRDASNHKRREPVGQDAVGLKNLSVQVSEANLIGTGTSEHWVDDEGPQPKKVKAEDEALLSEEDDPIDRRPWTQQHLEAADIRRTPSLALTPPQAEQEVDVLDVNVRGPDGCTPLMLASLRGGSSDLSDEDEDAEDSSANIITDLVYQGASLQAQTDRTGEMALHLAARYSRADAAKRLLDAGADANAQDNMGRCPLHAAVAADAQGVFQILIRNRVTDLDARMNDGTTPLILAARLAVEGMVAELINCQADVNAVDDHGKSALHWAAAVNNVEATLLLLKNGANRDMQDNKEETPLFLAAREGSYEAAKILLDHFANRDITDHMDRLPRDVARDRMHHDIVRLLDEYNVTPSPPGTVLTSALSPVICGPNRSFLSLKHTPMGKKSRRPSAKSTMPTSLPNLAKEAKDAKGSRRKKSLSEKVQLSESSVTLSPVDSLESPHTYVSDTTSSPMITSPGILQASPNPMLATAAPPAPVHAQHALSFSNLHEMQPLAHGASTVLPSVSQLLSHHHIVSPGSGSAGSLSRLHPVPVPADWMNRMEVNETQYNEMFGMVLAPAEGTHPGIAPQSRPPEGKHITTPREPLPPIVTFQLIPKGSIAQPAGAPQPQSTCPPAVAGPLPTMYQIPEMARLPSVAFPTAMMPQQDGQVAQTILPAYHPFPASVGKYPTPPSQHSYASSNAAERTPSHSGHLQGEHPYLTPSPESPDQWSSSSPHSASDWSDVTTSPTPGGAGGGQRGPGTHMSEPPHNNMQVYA

In the case of `COCCOC(=O)N1C(=O)[C@@]2(c3cc(C#CC4(O)CCCCCC4)ccc31)[C@H](c1ccc(O)cc1)N1[C@H](c3ccccc3)[C@H](c3ccccc3)OC(=O)[C@H]1[C@@H]2C(N)=O`, the composite z-score in [1] was -0.0102; in assay [2], 1.54; in assay [3], 0.103; in assay [4], 0.631; in assay [5], 0.397; in assay [6], 1.1. Moreover, the composite z-score in assay [7] is 0.874; in assay [9], 0.351; in [10], -0.0173; in assay [11], 1.5; in assay [15] it was 2.01; in assay [17] it was 0.178. Also, the z-score in assay [8] was -0.868 (inactive); in assay [12] it was -0.549 (inactive); in assay [13], -3.29 (inactive); in assay [14] it was -0.624 (inactive); in assay [16], 2.01 (inactive).

For the molecule `CO[C@H]1CN(C)C(=O)c2cc(NS(=O)(=O)CC(F)(F)F)ccc2OC[C@@H](C)N(Cc2cccnc2)C[C@@H]1C`, the result in [18], in [19] and in [20] was inactive.

For `Cc1cccc(C)c1NC(=O)C(CCc1ccccc1)N1CCC(c2ccccc2)CC1` (stereo not given), the result in assay [18], in assay [19] and in assay [20] was inactive.

With `COc1ccccc1CN1CC[C@H]2[C@H](CO)Nc3ccc(C#Cc4ccccc4)cc3[C@H]21`, the outcome in assay [18], in [19] and in assay [20] was inactive.

For the molecule `C[C@@H]1CN([C@@H](C)CO)S(=O)(=O)c2ccc(C#CC3CC3)cc2O[C@H]1CN(C)CC1CCOCC1`, the molecule was classed as inactive in assay [18], in assay [19] and in assay [20].

In the case of `COc1cccc(S(=O)(=O)N2C[C@@H](O)COC[C@H]3O[C@H](CC(=O)Nc4ccccc4)CC[C@@H]32)c1`, the outcome in assay [18], in assay [19] and in assay [20] was inactive.

For `C[C@@H]1CN([C@@H](C)CO)C(=O)Cc2cc(NC(=O)Nc3cccc4ccccc34)ccc2O[C@@H]1CN(C)S(=O)(=O)c1cccs1`, the molecule was called inactive in [18], in assay [19] and in [20].

With `COc1cc(C(=O)Oc2ccccc2N)cc(OC)c1OC`, the result in [18], in [19] and in assay [20] was inactive.

For the molecule `C[C@H](CO)N1C[C@H](C)[C@@H](CN(C)Cc2ccncc2)Oc2ccc(NC(=O)CCC(F)(F)F)cc2C1=O`, the result in [18], in assay [19] and in assay [20] was inactive.

On to `C[C@@H]1CN([C@@H](C)CO)C(=O)c2c(c3ccccc3n2C)-c2ccccc2CO[C@@H]1CN(C)S(=O)(=O)c1ccc(Cl)cc1`, for which the molecule was called inactive in assay [18], in assay [19] and in [20].

Turning to `CCC(=O)N(C)C[C@H]1Oc2cc(-c3ccccc3)ccc2S(=O)(=O)N([C@H](C)CO)C[C@H]1C`, the call in [18], in [19] and in assay [20] was inactive.

Take `C[C@H]1CN([C@@H](C)CO)C(=O)Cc2cc(NC(=O)CCCCCC(=O)Nc3ccccc3N)ccc2O[C@H]1CN(C)Cc1ccc2c(c1)OCO2`: the call in [18], in assay [19] and in assay [20] was inactive.

Consider `O=C1CCC(C(=O)Nc2cccc(C(F)(F)F)c2)N1` (stereo not given), for which the result in [18], in [19] and in [20] was inactive.

`CC(C)NC(=O)Nc1ccc2c(c1)CC(=O)N([C@H](C)CO)C[C@H](C)[C@H](CN(C)S(=O)(=O)c1ccc(Cl)cc1)O2`: the outcome in assay [18], in assay [19] and in assay [20] was inactive.

On to `Cc1noc(C)c1NC(=O)Nc1ccc2c(c1)C(=O)N(C)[C@@H]1CC[C@H](CC(=O)N[C@H]3CCN(Cc4ccccc4)C3)O[C@@H]1CO2`, for which the molecule was classed as inactive in [18], in assay [19] and in assay [20].

As to `COc1ccc(N(CC(=O)NCCSCc2ccc(C)cc2)S(=O)(=O)c2ccccc2)cc1`, the call in assay [18], in assay [19] and in [20] was inactive.

On to `C[C@@H]1CN([C@H](C)CO)S(=O)(=O)c2ccc(C#Cc3ccc(F)cc3)cc2O[C@H]1CN(C)C(=O)NC1CCCC1`, for which the call in [18], in assay [19] and in [20] was inactive.

Regarding `O=C(Nc1ccccc1)N1CCCCN2[C@H](CO)[C@@H](c3ccc(C#CC4CC4)cc3)[C@@H]2C1`, the molecule was called inactive in assay [18], in [19] and in [20].

Consider `O=C(C1CCOCC1)N1CC[C@@H]2[C@H]1c1cc(Br)ccc1N[C@@H]2CO`, for which the outcome in assay [18], in [19] and in assay [20] was inactive.

In the case of `CC=Cc1ccc2n(c1=O)C[C@H]1[C@H](CO)[C@@H](C(=O)N3CCc4ccccc4C3)N(C(=O)C3CC3)[C@@H]21` (mixture of isomers), the molecule was classed as inactive in [18], in [19] and in assay [20].

Turning to `O=C(CN1CCOCC1)N1CC[C@@H]2[C@@H](CO)Nc3ccc(-c4ccccc4F)cc3[C@@H]21`, the molecule was classed as inactive in assay [18], in assay [19] and in [20].

As for `C[C@@H]1CN([C@@H](C)CO)C(=O)c2cc(NC(=O)Nc3cccc4ccccc34)ccc2O[C@@H]1CN(C)C(=O)Nc1ccccc1`, the result in assay [18], in assay [19] and in assay [20] was inactive.

`C[C@@H]1CN([C@@H](C)CO)S(=O)(=O)c2ccc(-c3ccccc3)cc2O[C@H]1CN(C)C(=O)C1CCCCC1`: the molecule was classed as inactive in [18], in [19] and in [20].

Consider `C[C@H](CO)N1C[C@H](C)[C@H](CN(C)Cc2ccccc2)Oc2cc(C#Cc3ccccn3)ccc2S1(=O)=O`, for which the result in assay [18], in [19] and in assay [20] was inactive.

Turning to `C[C@H]1CCCCO[C@H](CN(C)C(=O)Nc2ccc(F)cc2)[C@@H](C)CN([C@@H](C)CO)C(=O)c2cc(NS(=O)(=O)c3ccc(Cl)cc3)ccc2O1`, the outcome in [18], in assay [19] and in [20] was inactive.

Turning to `COc1ccccc1C(=O)Nc1ccc2c(c1)OC[C@H](C)N(C(C)=O)C[C@H](C)[C@H](OC)CN(C)C2=O`, the molecule was called inactive in assay [18], in [19] and in [20].

As for `C[C@@H]1CN([C@H](C)CO)C(=O)c2c(c3ccccc3n2C)-c2ccccc2CO[C@H]1CN(C)S(=O)(=O)c1ccc(Cl)cc1`, the molecule was classed as inactive in assay [18], in assay [19] and in assay [20].

Consider `C[C@@H]1CN([C@H](C)CO)C(=O)c2cccc(NC(=O)Nc3ccccc3)c2O[C@@H]1CN(C)Cc1ccc(Cl)c(Cl)c1`, for which the call in assay [18], in [19] and in assay [20] was inactive.

Turning to `COc1cccc(-c2cn(CC[C@@H]3CC[C@@H](NC(C)=O)[C@H](CO)O3)nn2)c1`, the result in assay [18], in [19] and in assay [20] was inactive.

In the case of `C[C@@H](NC(=O)C[C@@H]1CC[C@H]2[C@@H](COC[C@@H](O)CN2Cc2cc(F)ccc2F)O1)c1ccccc1`, the call in assay [18], in [19] and in assay [20] was inactive.

As for `CC1CCCCN1C(=O)CSc1nc(C2CC2)nc2c1cnn2-c1ccccc1` (stereo not given), the molecule was classed as inactive in assay [18], in [19] and in assay [20].

Take `CS(=O)(=O)c1ccc(-c2cnc3c(NC=O)cc(-c4ccsc4)cn23)cc1`: the molecule was classed as inactive in assay [18], in assay [19] and in assay [20].

With `C[C@@H]1CCCCO[C@H](CN(C)Cc2ccc3c(c2)OCO3)[C@H](C)CN([C@H](C)CO)C(=O)c2cc(NC(=O)Nc3cccc4ccccc34)ccc2O1`, the outcome in [18], in assay [19] and in assay [20] was inactive.

In the case of `CC(C)(C)c1ccc(OCC(=O)NC(c2ccccc2)c2ccccc2)cc1`, the outcome in assay [18], in [19] and in [20] was inactive.

With `CCCN1CCCC[C@H]1C(=O)Nc1c(C)cccc1C`, the call in assay [18], in assay [19] and in assay [20] was inactive.

As for `CCOc1ccc(C(=O)NC(=S)Nc2ccccc2N2CCC(C)CC2)cc1[N+](=O)[O-]`, the molecule was called inactive in [18], in [19] and in assay [20].

As to `C[C@@H](NC(=O)C[C@@H]1CC[C@@H]2[C@H](COC[C@H](O)CN2Cc2cc(F)ccc2F)O1)c1ccccc1`, the call in [18], in assay [19] and in assay [20] was inactive.
